molecular target: P4HB; assay: pooled miR-30 sensor sort-seq; sequence = guide strand; conditions: shRNA
Note: reference of the scale not given here.

| Sequence | sensor-assay potency score (higher = more potent) |
| --- | --- |
| TTGCAGTGACCACACCATGGGG | -1.18 |
| TTGTAATCAATGACCGTCCTGT | 0.492 |
| TTGACAGGCTGCTTGTCCCAGT | -0.656 |
| TTTCTGATCATCGTCTTCCTCC | 0.0481 |
| TTCCTGAAGAACTTGATGGTGG | 0.134 |
| TTTCTTAAAACCATCCAGCGTG | -0.457 |
| TTCACCTCCAAAAATCTTCGGG | 0.109 |
| TATTTGGAGAACACGTCACTGT | -0.00902 |
| TTGGAGAACACGTCACTGTTGG | 0.0264 |
| TTGGCAGTCGAGTCCATCTTGG | -1.06 |
| TAGAACTCCACAAAGACGTTTT | -0.145 |
| TTTGATAAAGTCCAGCAGGTTC | -0.96 |

molecular target: PAFAH1B2; assay: as above; conditions: shRNA

| Sequence | sensor-assay potency score (higher = more potent) |
| --- | --- |
| TTGTGCTGAGACATCCATCGGT | 0.723 |
| TTCTTCTGCTGTATTTTCGTGG | -0.326 |
| ATTTAAACAACAATCTTCCTTG | 0.529 |

— the OligoGym collection
